Screens: PubChem, National Center for Advancing Translational Sciences (NCATS)
N370S GC mod – qHTS Assay for Inhibitors and Activators of N370S glucocerebrosidase as a Potential Chaperone Treatment of Gaucher Disease; N370S GC spleen homogenate, 4MU-glucoside fluorescence; hit rate 0.092% among 330,000; Lysosomal acid glucosylceramidase (Homo sapiens), P04062; Potency, µM (highest dose often 59.4 µM), inactives show at the highest dose activity change, negative = inhibition, usual class: inhibitors;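 note: potency is the fitted concentration of half-maximal effect; 0% = full enzyme activity and -100% = no enzyme basal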
TrxR1 inh – qHTS Assay for Inhibitors of Mammalian Selenoprotein Thioredoxin Reductase 1 (TrxR1): qHTS; Thioredoxin reductase 1, cytoplasmic (Rattus norvegicus), O89049; AID 588453, 2011; hit rate 1% among 390,000; Potency, µM (titrated, usually from 114 µM), for the others: top-dose activity change, negative = inhibition, most hits filed as inhibitors; recombinant rTrxR1, NADPH fluorescence consumption, selenite substrate; note: potency is the fitted concentration of half-maximal effect; % is set by controls: 0 for no effect and ±100 for the full control effect; nearly all actives have a fitted effect of over 65% in size
Target sequence (O89049 whole entry, looked up): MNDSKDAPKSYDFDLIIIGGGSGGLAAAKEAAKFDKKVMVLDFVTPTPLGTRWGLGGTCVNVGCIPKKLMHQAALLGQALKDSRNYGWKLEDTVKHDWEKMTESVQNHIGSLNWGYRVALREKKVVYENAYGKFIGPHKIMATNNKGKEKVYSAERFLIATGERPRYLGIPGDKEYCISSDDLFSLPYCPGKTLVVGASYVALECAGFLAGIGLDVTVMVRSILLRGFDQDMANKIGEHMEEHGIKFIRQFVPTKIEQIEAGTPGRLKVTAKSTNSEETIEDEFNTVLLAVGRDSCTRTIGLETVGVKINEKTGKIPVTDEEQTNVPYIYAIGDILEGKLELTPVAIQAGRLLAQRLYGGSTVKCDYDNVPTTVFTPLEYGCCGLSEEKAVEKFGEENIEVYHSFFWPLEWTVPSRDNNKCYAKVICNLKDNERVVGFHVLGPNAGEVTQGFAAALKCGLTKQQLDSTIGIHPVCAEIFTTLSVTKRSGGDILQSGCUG
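Rat TrxR1 (90 nM in the dispensed reagent) was pre-reduced with 400 uM NADPH for 5 min at room temperature, then incubated with compound for 15 min. After 400 uM selenite was added, NADPH fluorescence (Ex 340/Em 450 nm) was followed for 8 min.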
pAkt inh – HTS Assay for Inhibitors of Akt Phophorylation: Primary Screen. Neuro2A IGF-stimulated pAkt S473 HTRF, 20 min; stronger effect = lower value. activity change, % for hits at 50 µM. hit rate 0.32% among 360,000; in the data active = activity change below about -80%; inconclusive = mostly about -51% to -80%; note: % is set by controls: 0 for no effect and ±100 for the full control effect
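Neuro2A cells (4,500/well, DMEM with 0.5% FBS) were treated with compound at a single 50 µM final concentration, stimulated with 6 nM IGF for 20 min at 37 °C, and lysed. Phospho-Akt Ser473 was read by HTRF as 665/615 ratio ×10^4.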
TrxR1 substrate – qHTS Assay for Substrates of Mammalian Selenoprotein Thioredoxin Reductase 1 (TrxR1): qHTS | Thioredoxin reductase 1, cytoplasmic (Rattus norvegicus), O89049 | purified TrxR1 substrate turnover, NADPH consumption readout | hit rate 0.01% among 390,000 | AID 588456, 2011 | Potency, µM (doses to about 114 µM), for inactives: at the top dose activity change, negative = substrate turnover; note: potency is the fitted concentration of half-maximal effect; % is set by controls: 0 for no effect and ±100 for the full control effect; nearly all actives have a fitted effect of over 50% in size
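Rat TrxR1, dispensed at 90 nM, was prereduced with 400 uM NADPH (final) for 5 min at ~22 deg C, then incubated with compound 15 min before 400 uM selenite. A first-read NADPH fluorescence drop versus no-compound background flagged substrates.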
A-T KAP1 phos – qHTS Assay for Identifying a Potential Treatment of Ataxia-Telangiectasia. hit rate 0.19% among 320,000. F2112 A-T fibroblasts, KAP-1 phosphorylation AlphaLISA; neocarzinostatin DNA damage 30 min before lysis. Potency, µM (doses to about 57.5 µM), inactives show top-dose activation, hits mostly activators; note: potency is the fitted concentration of half-maximal effect; % of control where 0% means no effect; nearly all actives have a fitted effect of over 45% in size
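ATM-like activity read as KAP-1 phosphorylation via AlphaLISA donor/acceptor antibody pairs after lysis and 6 hr at 25C. Cells were ATM-null patient fibroblasts (F2112, hTERT), dosed 60 min, then exposed to the DSB inducer NCS for 30 min.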
Pin1 inh – qHTS Assay to Find Inhibitors of Pin1 | Pin1 FP peptide displacement, HiFluor488, 10 min | AID 504891, 2011 | hit rate 0.009% among 390,000 | Peptidyl-prolyl cis-trans isomerase NIMA-interacting 1 (Homo sapiens), Q13526 | Potency, µM (titrated, usually from 115 µM), for the others: at the highest dose activity, negative = inhibition, usual class: inhibitors; active = well fitted inhibition curve with a large enough effect in the polarisation, with a control signal flat, not every such curve was filed as active; inconclusive = small, poorly fitted or top-dose-only effect, or effect the other way, or a change in a side signal; inactive = no such curve, though single readings can be large or run the other way; the % refers to the polarisation; note: potency is the fitted concentration of half-maximal effect; % is set by controls: 0 for no effect and ±100 for the full control effect
Target sequence (Q13526 whole entry, looked up): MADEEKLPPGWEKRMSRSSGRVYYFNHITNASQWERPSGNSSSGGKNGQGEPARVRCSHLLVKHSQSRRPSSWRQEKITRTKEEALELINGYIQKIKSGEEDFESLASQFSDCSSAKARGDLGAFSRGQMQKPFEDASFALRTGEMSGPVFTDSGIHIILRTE
* = called active by the depositor; i = inactive; ? = inconclusive; / = not tested or not shown; [ ] = another dose, or the depositor's remark. Hits are enriched below; roughly 1.4% of the tested compounds scored in any of these assays. Unless noted, calls come from the whole dose curve; as a rule, active = well fitted curve in the direction sought with a large enough effect; inconclusive = small, poorly fitted or top-dose-only effect, or another doubt; inactive = no such curve, though single readings can be large; an effect the other way counts as inactive or inconclusive.

SMILES | N370S GC mod | TrxR1 inh | pAkt inh | TrxR1 substrate | A-T KAP1 phos | Pin1 inh
COc1ccc(N(C(=O)c2ccco2)C(C(=O)NC2CCCCC2)c2cccs2)cc1OC (stereo not given) | 1% | -6% | i | 26% | -2% | -4%
CCSc1nnc(NC(=O)c2ccco2)s1 | 0% | -9% | -112%* | -13% | -4% | -2%
COc1ccc(CCNC2=NCCS2)cc1OC | 1% | 16%[57.1 µM] | i | -2%[57.1 µM] | 1.3µM* | -6%
COc1ccc(Nc2nc(-c3ccccc3F)nc3ccccc23)cc1OC | 2.5µM* | -1% | i | -7% | 2% | -3%
NS(=O)(=O)c1ccc2c(c1)C1C=CCC1C(C1CC=CCC1)N2 (stereo not given) | -20% | 40µM* | i | 1% | -4% | ?
O=C1NC(=Nc2ccccc2)S/C1=C\C=C\c1ccco1 | 7% | 79µM* | i | -11% | / | 8%
O=C(NCCc1ccccc1)C1CCN(c2nc(-c3ccc(Br)cc3)cs2)CC1 | / | / | / | / | / | 16%
Oc1ccc(N=Nc2ccc3c(c2)OCO3)c2ccccc12 | -15% | / | / | / | 10µM* | /
Cc1ccc(N(Cc2cc(=O)[nH]c3ccccc23)C(=O)CCl)c(C)c1 | -7% | 79µM* | i | 5% | 5% | ?
N#Cc1cccc(NC(=O)N2CCC3(CC2)CCN(C(=O)c2cnccn2)CC3)c1 | -8% | / | / | / | / | /
CCCc1nn2c(=O)c(C(c3ccc(C)cc3)c3c(O)nc4sc(CCC)nn4c3=O)c(O)nc2s1 | 1%[12.8 µM] | -29% | i | -1% | 23% | 14%
O=C(CCl)N1N=C(c2ccco2)CC1c1ccco1 (stereo not given) | 3% | 2.5µM* | i | 4% | -2% | /
Cc1ccccc1CN1[C@H](C)[C@H](c2ccccc2)OCCS1(=O)=O | / | 27% | / | 6% | / | /
Cc1ccc(CNC(=O)CS(=O)Cc2nc(-c3cccs3)oc2C)cc1 (stereo not given) | 2% | ? | i | 6%[57.1 µM] | -2% | -1%
Cc1ccc(-c2cc(C(=O)N3CCCC3)c3ccccc3n2)s1 | ? | 35% | i | 445% | 20µM* | -3%
O=C1COc2ccc(C(=O)COC(=O)c3ccc(Cl)cc3[N+](=O)[O-])cc2N1 | -7% | -26% | i | -3% | 6% | 1%
c1ccc(-c2nc3ccccc3[nH]2)cc1 | 0% | 7% | / | 31% | -4% | -3%
Cc1ccc(-c2nc(CS(=O)(=O)CC(=O)NC3CCCCCC3)c(C)o2)cc1 | 1% | 79µM* | i | 7% | -10% | 4%
COc1cc(O)c2c(c1)O[C@H](c1ccccc1)CC2=O | -6% | / | / | / | / | /
CCCCN(C)C(=O)c1ccc2c(c1)N(Cc1cccc(Cl)c1)C(=O)c1ccccc1S2=O (stereo not given) | / | -25%[57.1 µM] | / | -9%[57.1 µM] | / | 15%
CC(C)S(=O)(=O)c1oc(-c2ccc(F)cc2)nc1S(=O)(=O)c1ccccc1 | / | 0.32µM* | / | 11% | / | /
O=C(O)CCSCC(=O)Nc1c(C(=O)C2CC2)oc2ccccc12 | 3% | 3%[57.1 µM] | -100%* | 5%[57.1 µM] | -1% | 2%
CC(C)(C)n1ncc2c(=O)n(Cc3ccc(C#N)cc3)cnc21 | / | -2% | / | 0% | / | /
O=C1C=CC(=O)c2c(O)c(N3CCN(CCOCCO)CC3)c(Br)c(O)c21 | / | ? | i | ? | / | ?
CCOC(=O)CSc1nnc([C@H](C)NC(=O)OC(C)(C)C)o1 | 2% | 10%[57.1 µM] | -115%* | 7% | 2% | 2%
SMILES | N370S GC mod | TrxR1 inh | pAkt inh | TrxR1 substrate | A-T KAP1 phos | Pin1 inh
COc1cccc(OCCSc2nnc3sc4ccccc4n23)c1 | 7% | 3% | -112%* | -6% | 8% | 16%
CCOc1cc(C2Nc3ccccc3C(=O)N2Cc2ccco2)ccc1O (stereo not given) | / | -4% | / | 43% | / | 5%
O=S1(=O)CCOC[C@H](c2ccccc2)N1Cc1ccc(Cl)c(Cl)c1 | / | 31% | / | -1% | / | /
COc1ccc(N2CCN(CC(=O)Nc3ncc(C)s3)CC2)cc1 | -3% | 11% | i | 0% | -17% | -7%
CCN(CC)CCN(C(=O)CCS(=O)(=O)c1ccccc1)c1nc2c(C)cc(C)cc2s1 | -29% | ? | i | -3% | 1% | 3%
C=CCc1cccc(/C=N/c2ncccc2O)c1O | 3% | 14µM* | i | 11% | 1% | -2%
CCOc1ccc(-c2cc3c(=O)n(CC(=O)Nc4cc(F)ccc4C)ccn3n2)cc1 | / | 18%[57.1 µM] | / | 3%[57.1 µM] | / | -9%
O=C(CCl)N1CCN2C(=O)c3ccccc3C12c1ccc(Cl)cc1 (stereo not given) | -3% | 5µM* | i | 11%[57.1 µM] | ? | 2%
CC(C)c1[nH]nc2c1C(Cc1ccccc1)C(C#N)=C(N)O2 (stereo not given) | -20% | 18µM* | i | 9% | 1% | -2%
O=C(OCCOCCN=C1NS(=O)(=O)c2ccccc21)c1ccncc1 | 1% | 23% | -107%* | 10% | 6% | 1%
CCn1c(CSc2nc3ccccc3s2)nnc1SCC(N)=O | 7% | 7% | i | -8% | -6% | 4%
O=C(CSc1nnc(CNc2ccc(Cl)cc2)n1Cc1ccccc1)NCc1ccco1 | -7% | -25% | -109%* | -12% | 5% | ?
CCOc1ccccc1NC(=O)C1CCCN(c2ncnc3onc(-c4ccc(F)cc4)c23)C1 (stereo not given) | / | 13% | / | 2% | / | 10%
c1nc(N2CCC(N3CCCC3)CC2)c2cc(-c3ccc4c(c3)OCO4)ccc2n1 | / | / | / | / | / | 3%
CCOC(=O)c1nc(S(C)(=O)=O)ncc1N1CCOCC1 | -1% | 4% | i | 3% | 0% | -9%
COc1ccc(NC(=O)CN(c2cccc(C)c2C)S(=O)(=O)c2ccccc2)cc1OC | / | 24% | / | 5% | / | 12%
CN1CCO/C1=C(\C(Cl)=C(Cl)Cl)[N+](=O)[O-] | 8% | -42% | i | 8% | 2% | -7%
Cc1cccc(N2CCN(c3cc(C)nc4c(-c5ccc(Cl)cc5)c(C)nn34)CC2C)c1 (stereo not given) | / | 24%[57.1 µM] | / | 9%[57.1 µM] | / | 1%
CC(=O)c1coc2c1cc(O)c1ccccc12 | 3% | 9% | i | 5% | / | 3%
Cc1cc2nc3ccc(=[N+](C)C)cc-3sc2cc1N | 1% | 19%[57.1 µM] | i | -16%[57.1 µM] | 16µM* | ?
N#CC(C#N)=NNc1ccc(S(=O)(=O)N2CCCCC2)cc1 | -5% | 32µM* | i | -12% | -5% | 7%
